Source: PubChem BioAssay (National Center for Advancing Translational Sciences (NCATS))
TrxR1 inh – rat TrxR1 inhibition; AID 588453; 390,000 compounds, 1% hits; Potency, µM (top dose mostly 114 µM), for inactives: top-dose activity change, negative = inhibition, usual class: inhibitors; recombinant rTrxR1, NADPH fluorescence consumption, selenite substrate; O89049; note: % is set by controls: 0 for no effect and ±100 for the full control effect; nearly all actives have a fitted effect of over 65% in size
Target sequence (O89049 whole entry, looked up): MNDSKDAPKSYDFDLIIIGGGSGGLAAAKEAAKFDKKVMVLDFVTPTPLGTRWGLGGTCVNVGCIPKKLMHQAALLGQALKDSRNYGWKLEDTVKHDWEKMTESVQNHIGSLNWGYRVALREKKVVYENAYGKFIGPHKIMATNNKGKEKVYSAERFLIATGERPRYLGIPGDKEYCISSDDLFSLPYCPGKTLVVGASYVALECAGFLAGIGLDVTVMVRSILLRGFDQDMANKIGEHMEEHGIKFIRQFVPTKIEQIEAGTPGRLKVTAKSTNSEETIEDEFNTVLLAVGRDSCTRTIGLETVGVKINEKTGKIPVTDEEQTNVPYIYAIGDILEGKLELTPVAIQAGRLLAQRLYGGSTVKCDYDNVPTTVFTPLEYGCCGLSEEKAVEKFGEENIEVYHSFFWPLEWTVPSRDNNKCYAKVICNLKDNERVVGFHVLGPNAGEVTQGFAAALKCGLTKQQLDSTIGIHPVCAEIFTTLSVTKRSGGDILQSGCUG
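Rat TrxR1 (90 nM in the dispensed reagent) was pre-reduced with 400 uM NADPH for 5 min at room temperature, then incubated with compound for 15 min. After 400 uM selenite was added, NADPH fluorescence (Ex 340/Em 450 nm) was followed for 8 min.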
Nrf2 block – blocks Nrf2 signaling | A549 ARE-Fluc reporter, luciferase luminescence, 18-24 h | 360,000 compounds, 2.1% hits | Potency, µM (top dose mostly 46 µM), for the others: at the top dose activity change, negative = inhibition, most hits filed as inhibitors; note: % is set by controls: 0 for no effect and ±100 for the full control effect; nearly all actives have a fitted effect of over 60% in size
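Nrf2 activity is the BugLite luminescence, read 15 min after reagent at room temperature, following CellTiter-Fluor cytotoxicity readout (30 min, 37C). Compound titrations were applied for 18-24 h to 5000 A549 ARE_Fluc cells/well in 5% FBS OPTI-MEM.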
TrxR1 substrate – is turned over as a substrate by rat TrxR1. purified TrxR1 substrate turnover, NADPH consumption readout. O89049. AID 588456. 390,000 compounds, 0.01% hits. Potency, µM (series often up to 114 µM), inactives show at the highest dose activity change, negative = substrate turnover; note: % is set by controls: 0 for no effect and ±100 for the full control effect; nearly all actives have a fitted effect of over 50% in size
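Rat TrxR1, dispensed at 90 nM, was prereduced with 400 uM NADPH (final) for 5 min at ~22 deg C, then incubated with compound 15 min before 400 uM selenite. A first-read NADPH fluorescence drop versus no-compound background flagged substrates.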
GALK inh – blocks human galactokinase activity | P51570 | Purified GALK, Kinase-Glo residual ATP luminescence | Potency, µM (doses to about 57.5 µM), without a hit: at the highest dose activity change, negative = inhibition, actives largely listed as inhibitors | 270,000 compounds, 0.007% hits | AID 1868; note: % is set by controls: 0 for no effect and ±100 for the full control effect
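Compounds were pin-transferred into ATP buffer (35 uM final), then GALK plus galactose (5 nM, 100 uM final) was added. After 1 h at room temperature, Kinase-Glo Plus was added and luminescence read after 10 min.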
Nrf2 ARE act – activates Nrf2 signaling; AREc32 ARE-luciferase reporter (MCF7-derived line), luminescence, 24 h; Potency, µM (series often up to 46.1 µM), inactives show top-dose activation, usual class: activators; 410,000 compounds, 0.31% hits; note: % of control where 0% means no effect; nearly all actives have a fitted effect of over 65% in size
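For detection, Steady-Glo was added and plates sat 30 min at RT; before that, AREc32_Fluc cells grown overnight in OPTI-MEM/5% FBS had been treated with 23 nL compound for 24 hr at 37 deg C.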
A549 tox – A549 cytotoxicity, counter-screen for Nrf2 inhibitors; A549 ARE-Fluc cells, CellTiter-Fluor viability, 18-24 h; Potency, µM (doses to about 46 µM), for inactives: at the highest dose activity change, negative = cytotoxicity, actives largely listed as inhibitors; 390,000 compounds, 0.16% hits; note: % is set by controls: 0 for no effect and ±100 for the full control effect
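A549 ARE_Fluc cells in 5% FBS OPTI-MEM were exposed to compounds in concentration-response for 18-24 h at 37 deg C. Viability was read by CellTiter-Fluor fluorescence (Ex 405/Em 525) after 30 min, before the luciferase read.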
Starred values were filed as active, the others as inactive; ? = inconclusive; / = no result given; [ ] = dose if it differs, or a comment. Only some compounds are listed: those with a hit (about 3% of all), similar ones and a draw of the others. Calls come from the whole dose curve; as a rule, active = well fitted curve in the direction sought with a large enough effect; inconclusive = small, poorly fitted or top-dose-only effect, or another doubt; inactive = no such curve, though single readings can be large; an effect the other way counts as inactive or inconclusive. Potency is the fitted concentration of half-maximal effect.

SMILES	TrxR1 inh	Nrf2 block	TrxR1 substrate	GALK inh	Nrf2 ARE act	A549 tox
Cc1noc(C)c1-c1ccc2ncnc(NCc3ccc(-c4ccccc4)cc3)c2c1	/	11.6µM*	/	/	/	-11.7%
Cc1ccc(/C=C/C(=O)N2CCN(c3ccc(F)cc3)CC2)o1	-32.4%	?	-11.3%	0.1%	2.9%	-1.9%
C/C(=N\NC(=O)CSCc1ccc([N+](=O)[O-])cc1)c1cccc(Br)c1	10.7%	23.1µM*	-4.4%	-2.6%	-0.2%	-16.0%
O=C(NCCc1ccccc1)c1ccc(Nc2nc3ccccc3n3nnnc23)cc1	?	?	121.9%	/	3.1%	2.1%
CN(C(=O)c1sc2nc(N3CCOCC3)c3c(c2c1N)CCCC3)c1ccccc1	?	16.4µM*	17.5%[57.1 µM]	2.4%	0.8%	0.6%
CCCc1cc(=O)n2[nH]cc(-c3ccc(Cl)cc3)c2n1	10.9%	20.6µM*	2.9%[57.1 µM]	6.0%	-0.2%	?
CCCCCCCCCC[n+]1ccc(/C=C/c2c[nH]c3ccccc23)c2ccccc21	?	/	-0.5%	/	/	/
COc1cc(-c2ccc3ncnc(NCc4cccs4)c3c2)cc(OC)c1OC	/	-17.2%	/	/	/	-7.8%
CCCN1CCC(=O)N(C(CSc2ccc(C)cc2)CC(C)C)CC1 (centres undefined)	-26.8%	?	-10.6%	/	/	-23.2%
COC(=O)N1C(=O)[C@](c2ccc(OC)cc2)(C(C)C)N1C(=O)OC	?	-7.3%	6.8%	/	?	-5.0%
COc1ccc(NC(=O)c2c(NC(=O)c3ccncc3)sc3c2CCC(C(C)(C)C)C3)cc1 (centres undefined)	11.6%	18.4µM*	-5.2%	/	1.5%	-14.6%
Cc1ccc(S(=O)(=O)N2CCN(c3cc4c(cc3[N+](=O)[O-])n(C)c(=O)n4C)CC2)cc1	17.8%	?	3.2%	4.8%	6.4%	0.4%
O=C(CSc1nc2nc(-c3cccs3)cc(C(F)(F)F)c2c(=O)[nH]1)C(F)(F)F	35.5µM*	?	609.0%	3.3%	9.1%	1.8%
Cc1cc2oc(=O)c(CC(=O)NCCc3ccccc3)c(C)c2c2occ(C(C)(C)C)c12	31.9%	?	23.0%	/	-1.3%	-25.7%
O=C1C(=O)N(c2ccccn2)C(c2ccc(F)cc2)/C1=C(/O)c1ccc(Br)cc1 (centres undefined)	14.9%	8.2µM*	-7.2%	-5.5%	-1.4%	-5.5%
O=C(Nc1cccc(S(=O)(=O)N2CCCCC2)c1)c1cc2ccccc2o1	-6.0%	23.1µM*	-8.6%	/	1.7%	-12.5%
C/C=C\C=C/C(=O)Nc1cccc(C2=NOC3(C2)C[C@@H](C(N)=O)N(C(=O)CCCCC)C3)c1 (some centres undefined)	14.1µM*	0.2%	4.2%	3.8%	0.1%	-4.0%
O=C(NCc1ccccc1)C1(C(F)(F)F)C/C(=C\Cc2ccccc2)CCCO1 (centres undefined)	-23.2%	5.9%	-11.1%	/	/	-1.0%
COc1ccccc1NC(=O)C(C)OC(=O)/C=C/c1ccc2ccccc2n1 (centres undefined)	-6.3%	2.5%	-6.8%	/	17.8µM*	2.5%
NC(=O)N/N=C/c1ccc([N+](=O)[O-])o1	7.08µM*	6.8%	-14.6%	/	3.3%	?
COc1ccc(CCNC(=O)CCNC(=O)c2ccc(Br)cc2)cc1OC	-8.0%	-2.3%	-10.8%	-8.0%	-0.2%	2.3%
